# Source: the supplement of paper PMC8728848
# This excerpt belongs to a sample that is enriched for the strongest signals.
# What was measured:
# Assay in all cases: glycan array binding signal (z-score within array); higher = stronger binding
# [1] = system: GlcNAc(b1-2)Man(a1-3)[GlcNAc(b1-2)Man(a1-6)]Man(b1-4)GlcNAc(b1-4)[Fuc(a1-6)]GlcNAc; conditions: glycan notation: IUPAC condensed, linker removed
# Outline: (§1)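 Negative Z-scores can be read as non-binding. The Z-score is calculated within each array and then averaged across arrays of one protein sequence at different concentrations or buffers and across linkers. Arrays, 3228 in all, were curated from the Consortium for Functional Glycomics database and kept only where the protein sequence was available.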
# [2] = system: GlcNAc(b1-2)Gal(b1-3)GalNAc; conditions: glycan notation: IUPAC condensed, linker removed
# Outline: as §1
# [3] = system: GlcNAc(b1-2)Man(a1-3)[GlcNAc(b1-2)Man(a1-6)]Man(b1-4)GlcNAc(b1-4)GlcNAc; conditions: glycan notation: IUPAC condensed, linker removed
# Outline: as §1
# [4] = system: GlcNAc(b1-2)Man(a1-3)[GlcNAc(b1-4)][GlcNAc(b1-2)Man(a1-6)]Man(b1-4)GlcNAc(b1-4)[Fuc(a1-6)]GlcNAc; conditions: glycan notation: IUPAC condensed, linker removed
# Outline: as §1
# [5] = system: GlcNAc(b1-2)[GlcNAc(b1-4)]Man(a1-3)[GlcNAc(b1-4)][GlcNAc(b1-2)Man(a1-6)]Man(b1-4)GlcNAc(b1-4)GlcNAc; conditions: glycan notation: IUPAC condensed, linker removed; mutation: R125K
# Outline: as §1
# [6] = system: GlcNAc(b1-2)[GlcNAc(b1-6)]Man(a1-6)[GlcNAc(b1-2)Man(a1-3)][GlcNAc(b1-4)]Man(b1-4)GlcNAc(b1-4)GlcNAc; conditions: glycan notation: IUPAC condensed, linker removed
# Outline: as §1
# [7] = system: GlcNAc(b1-2)[GlcNAc(b1-6)]Man(a1-6)[GlcNAc(b1-4)][GlcNAc(b1-2)Man(a1-3)]Man(b1-4)GlcNAc(b1-4)GlcNAc; conditions: glycan notation: IUPAC condensed, linker removed; mutation: R125K
# Outline: as §1
# [8] = system: GlcNAc(b1-3)Gal(b1-4)GlcNAc(b1-2)[GlcNAc(b1-3)Gal(b1-4)GlcNAc(b1-6)]Man(a1-6)[GlcNAc(b1-3)Gal(b1-4)GlcNAc(b1-2)Man(a1-3)]Man(b1-4)GlcNAc(b1-4)GlcNAc; conditions: glycan notation: IUPAC condensed, linker removed
# Outline: as §1
# [9] = system: GlcNAc(b1-2)Man(a1-3)[GlcNAc(b1-4)][GlcNAc(b1-2)Man(a1-6)]Man(b1-4)GlcNAc(b1-4)GlcNAc; conditions: glycan notation: IUPAC condensed, linker removed
# Outline: as §1
# [10] = system: GlcNAc(a1-6)Gal(b1-4)GlcNAc; conditions: glycan notation: IUPAC condensed, linker removed; mutation: D138V, E140I
# Outline: as §1
# Sequence of Avaren (Actinomycete K97) (chain, as listed by the source): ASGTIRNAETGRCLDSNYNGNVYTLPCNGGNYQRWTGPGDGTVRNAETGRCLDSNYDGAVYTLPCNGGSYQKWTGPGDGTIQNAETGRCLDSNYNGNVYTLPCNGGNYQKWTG
# Sequence of Neurocan (Homo sapiens), O14594 (O14594 other isoform, or with tags, fused parts or gaps): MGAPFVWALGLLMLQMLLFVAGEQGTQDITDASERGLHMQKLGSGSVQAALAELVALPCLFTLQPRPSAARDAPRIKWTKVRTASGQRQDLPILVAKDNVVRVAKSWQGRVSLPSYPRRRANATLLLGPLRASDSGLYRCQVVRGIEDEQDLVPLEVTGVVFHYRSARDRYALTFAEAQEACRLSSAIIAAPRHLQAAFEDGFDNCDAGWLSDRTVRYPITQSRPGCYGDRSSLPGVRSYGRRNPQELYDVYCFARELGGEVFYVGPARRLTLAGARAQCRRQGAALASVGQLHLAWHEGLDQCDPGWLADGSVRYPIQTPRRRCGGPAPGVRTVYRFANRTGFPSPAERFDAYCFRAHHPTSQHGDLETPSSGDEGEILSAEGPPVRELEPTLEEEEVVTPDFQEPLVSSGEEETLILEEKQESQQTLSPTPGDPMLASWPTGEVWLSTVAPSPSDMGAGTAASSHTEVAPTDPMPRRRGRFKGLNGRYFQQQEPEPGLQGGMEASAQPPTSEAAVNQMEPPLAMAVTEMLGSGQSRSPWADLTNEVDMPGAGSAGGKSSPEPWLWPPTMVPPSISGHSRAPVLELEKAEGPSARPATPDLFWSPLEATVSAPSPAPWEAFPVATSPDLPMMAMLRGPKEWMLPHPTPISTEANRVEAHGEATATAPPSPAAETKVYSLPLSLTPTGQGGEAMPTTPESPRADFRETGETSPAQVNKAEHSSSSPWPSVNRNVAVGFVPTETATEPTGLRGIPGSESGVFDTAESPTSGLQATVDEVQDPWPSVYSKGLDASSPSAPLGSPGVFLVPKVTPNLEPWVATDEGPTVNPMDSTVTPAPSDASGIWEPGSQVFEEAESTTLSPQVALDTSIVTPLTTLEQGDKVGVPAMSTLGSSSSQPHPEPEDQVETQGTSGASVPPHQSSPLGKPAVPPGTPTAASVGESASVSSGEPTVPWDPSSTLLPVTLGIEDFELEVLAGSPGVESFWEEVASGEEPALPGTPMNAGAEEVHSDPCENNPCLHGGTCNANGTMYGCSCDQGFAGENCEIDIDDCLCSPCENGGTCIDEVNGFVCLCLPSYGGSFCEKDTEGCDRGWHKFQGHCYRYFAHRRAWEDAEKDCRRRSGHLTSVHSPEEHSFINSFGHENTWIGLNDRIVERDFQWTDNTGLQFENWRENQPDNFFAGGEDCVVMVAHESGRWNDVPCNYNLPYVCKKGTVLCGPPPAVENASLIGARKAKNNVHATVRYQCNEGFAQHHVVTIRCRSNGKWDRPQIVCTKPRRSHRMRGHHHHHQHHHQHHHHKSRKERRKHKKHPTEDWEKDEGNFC
# Sequence of PILRb (Mus musculus), Q2YSF2 (Q2YSF2 entry or part of it): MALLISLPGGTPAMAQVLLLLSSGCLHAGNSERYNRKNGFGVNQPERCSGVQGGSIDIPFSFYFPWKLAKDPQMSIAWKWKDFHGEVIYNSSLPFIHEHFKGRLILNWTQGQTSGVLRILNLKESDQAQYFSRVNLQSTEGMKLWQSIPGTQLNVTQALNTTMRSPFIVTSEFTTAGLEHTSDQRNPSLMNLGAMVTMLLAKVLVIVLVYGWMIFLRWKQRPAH
# Sequence of C3b (Homo sapiens), P01024 (P01024 23-667): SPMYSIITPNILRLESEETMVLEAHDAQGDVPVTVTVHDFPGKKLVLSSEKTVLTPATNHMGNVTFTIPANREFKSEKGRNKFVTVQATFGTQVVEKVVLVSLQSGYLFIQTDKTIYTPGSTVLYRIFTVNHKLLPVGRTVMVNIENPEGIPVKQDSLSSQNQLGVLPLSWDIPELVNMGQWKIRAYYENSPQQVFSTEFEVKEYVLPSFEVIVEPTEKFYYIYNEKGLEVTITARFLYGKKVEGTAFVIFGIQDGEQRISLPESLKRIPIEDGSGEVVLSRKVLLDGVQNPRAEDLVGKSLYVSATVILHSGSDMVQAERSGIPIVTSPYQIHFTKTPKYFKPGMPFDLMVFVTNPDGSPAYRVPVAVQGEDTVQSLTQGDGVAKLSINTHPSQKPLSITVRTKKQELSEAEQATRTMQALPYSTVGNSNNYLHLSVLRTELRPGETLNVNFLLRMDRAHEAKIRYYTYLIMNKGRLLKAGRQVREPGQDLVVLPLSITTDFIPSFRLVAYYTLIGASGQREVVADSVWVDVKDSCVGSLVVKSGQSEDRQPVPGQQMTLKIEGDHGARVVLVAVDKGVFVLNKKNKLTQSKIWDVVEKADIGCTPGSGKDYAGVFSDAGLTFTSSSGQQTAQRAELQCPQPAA
# Sequence of CHT (Homo sapiens) (chain, as listed by the source): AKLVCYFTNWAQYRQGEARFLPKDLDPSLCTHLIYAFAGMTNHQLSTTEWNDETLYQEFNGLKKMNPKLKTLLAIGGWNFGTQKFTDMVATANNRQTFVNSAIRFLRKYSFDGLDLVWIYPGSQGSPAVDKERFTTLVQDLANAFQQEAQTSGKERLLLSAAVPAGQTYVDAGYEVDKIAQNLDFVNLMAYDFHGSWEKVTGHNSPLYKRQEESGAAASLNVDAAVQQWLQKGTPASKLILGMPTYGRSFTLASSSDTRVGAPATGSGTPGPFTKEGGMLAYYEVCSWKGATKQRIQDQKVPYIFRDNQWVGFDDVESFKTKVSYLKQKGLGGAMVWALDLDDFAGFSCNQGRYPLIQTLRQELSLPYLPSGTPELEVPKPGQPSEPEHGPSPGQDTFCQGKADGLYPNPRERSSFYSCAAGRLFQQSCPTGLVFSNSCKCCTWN
substance,measurement,setting,value
"PILRb (Mus musculus), Q2YSF2",glycan array binding signal (z-score),[1],0.569
"C3b (Homo sapiens), P01024",glycan array binding signal (z-score),[2],-0.291
"Siglec-8 (Homo sapiens), Q9NYZ4",glycan array binding signal (z-score),[3],-0.041
same,glycan array binding signal (z-score),[4],0.376
same,glycan array binding signal (z-score),[5],5.14
same,glycan array binding signal (z-score),[6],-0.061
same,glycan array binding signal (z-score),[7],-0.415
MpAFP RI GFP (Marinomonas primoryensis),glycan array binding signal (z-score),[8],5.77
"Neurocan (Homo sapiens), O14594",glycan array binding signal (z-score),[3],-0.834
Avaren (Actinomycete K97),glycan array binding signal (z-score),[9],-0.134
CHT (Homo sapiens),glycan array binding signal (z-score),[10],-0.177
